Measurements as given in PubChem BioAssay AID1159580 (chemical genetic matrix, 2015).
Hit rate of the full screen: of about 5,500 compounds, about 2,000 (36%) were called active. About 18% were inconclusive and are not listed. Cut-off read from the data, not from the text of the source: active = normalized growth mostly below about 0.91 (no sharp cut-off); inconclusive = no clear call, values can overlap the other calls; inactive = mostly above about 0.92. The list shows a part of the results.

Test: chemical genetic growth profiling, strain panel (AID 1159580);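 note: tested at 20 µM; growth read once vehicle control cultures reached saturation at 30 °C; 1 = growth at the plate median or of vehicle wells; lower values mean less growth of the strain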
Settings: growth OD

Measured: normalized growth

CCCC(C)C1(CC)C(=O)N=C(S)NC1=O (configuration not stated)
active: S. cerevisiae deletion strains, locus YKL085W, strain MDH1 (second series), hits give low values 0.309 | S. cerevisiae deletion strains, locus YKL085W, strain MDH1, hits give low values 0.309 | S. cerevisiae deletion strains, locus YKR001C, strain vps1, hits give low values 0.0973 | S. cerevisiae deletion strains, locus YLR102C, strain apc9, hits give low values 0.0762 | S. cerevisiae deletion strains, locus YLR268W, strain sec22, hits give low values 0.0785 | S. cerevisiae deletion strains, locus YLR371W, strain rom2, hits give low values 0.077 | S. cerevisiae deletion strains, locus YLR418C, strain cdc73, hits give low values 0.0993 | S. cerevisiae deletion strains, locus YML032C, strain rad52, hits give low values 0.789 | S. cerevisiae deletion strains, locus YML124C, strain tub3, hits give low values 0.113 | S. cerevisiae deletion strains, locus YMR078C, strain ctf18, hits give low values 0.124 | S. cerevisiae deletion strains, locus YMR223W, strain ubp8, hits give low values 0.0719 | S. cerevisiae deletion strains, locus YNL250W, strain rad50, hits give low values 0.434 | S. cerevisiae deletion strains, locus YNL271C, strain bni1, hits give low values 0.163 | S. cerevisiae deletion strains, locus YNL298W, strain CLA4, hits give low values 0.372 | S. cerevisiae deletion strains, locus YNL307C, strain MCK1, hits give low values 0.0689 | S. cerevisiae deletion strains, locus YOL147C, strain pex11, hits give low values 0.677 | S. cerevisiae deletion strains, locus YOR136W, strain idh2, hits give low values 0.0798 | S. cerevisiae deletion strains, locus YOR184W, strain ser1, hits give low values 0.0729 | S. cerevisiae deletion strains, locus YOR316C, strain cot1, hits give low values 0.0718 | S. cerevisiae deletion strains, locus YPR119W, strain clb2, hits give low values 0.101 | S. cerevisiae deletion strains, locus YPR163C, strain tif3, hits give low values 0.0717 | S. cerevisiae deletion strains, locus YPR167C, strain met16, hits give low values 0.0756 | S. cerevisiae deletion strains, strain wtn01, hits give low values 0.06
inactive: S. cerevisiae deletion strains, locus YJR075W, strain HOC1, hits give low values 1 | S. cerevisiae deletion strains, locus YKL009W, strain mrt4, hits give low values 0.908 | S. cerevisiae deletion strains, locus YKL068W, hits give low values 0.947 | S. cerevisiae deletion strains, locus YKL160W, strain elf1, hits give low values 0.982 | S. cerevisiae deletion strains, locus YKL190W, strain CNB1, hits give low values 1.02 | S. cerevisiae deletion strains, locus YKR026C, strain gcn3, hits give low values 0.984 | S. cerevisiae deletion strains, locus YKR091W, strain srl3, hits give low values 1.01 | S. cerevisiae deletion strains, locus YLL001W, strain dnm1, hits give low values 0.986 | S. cerevisiae deletion strains, locus YLL026W, hits give low values 1 | S. cerevisiae deletion strains, locus YLL041C, strain sdh2, hits give low values 0.994 | S. cerevisiae deletion strains, locus YLR027C, strain aat2, hits give low values 0.998 | S. cerevisiae deletion strains, locus YLR039C, strain RIC1, hits give low values 1.06 | S. cerevisiae deletion strains, locus YLR058C, strain SHM2, hits give low values 1 | S. cerevisiae deletion strains, locus YLR113W, strain HOG1, hits give low values 0.98 | S. cerevisiae deletion strains, locus YLR221C, strain rsa3, hits give low values 0.987 | S. cerevisiae deletion strains, locus YLR258W, strain gsy2, hits give low values 1 | S. cerevisiae deletion strains, locus YLR262C, strain YPT6 (second series), hits give low values 0.918 | S. cerevisiae deletion strains, locus YLR262C, strain YPT6, hits give low values 1.01 | S. cerevisiae deletion strains, locus YLR320W, strain mms22, hits give low values 0.987 | S. cerevisiae deletion strains, locus YLR330W, strain CHS5, hits give low values 1.01 | S. cerevisiae deletion strains, locus YLR342W, strain FKS1 (second series), hits give low values 1.04 | S. cerevisiae deletion strains, locus YLR342W, strain FKS1, hits give low values 0.998 | S. cerevisiae deletion strains, locus YLR357W, strain rsc2, hits give low values 0.961 | S. cerevisiae deletion strains, locus YLR370C, strain arc18, hits give low values 0.984 | S. cerevisiae deletion strains, locus YLR384C, strain iki3, hits give low values 1 | S. cerevisiae deletion strains, locus YML016C, strain PPZ1, hits give low values 1 | S. cerevisiae deletion strains, locus YML120C, strain ndi1, hits give low values 0.988 | S. cerevisiae deletion strains, locus YMR058W, strain fet3, hits give low values 1 | S. cerevisiae deletion strains, locus YMR125W, strain sto1, hits give low values 0.974 | S. cerevisiae deletion strains, locus YMR129W, hits give low values 0.971 | S. cerevisiae deletion strains, locus YMR205C, strain PFK2, hits give low values 0.97 | S. cerevisiae deletion strains, locus YMR231W, strain pep5, hits give low values 1 | S. cerevisiae deletion strains, locus YMR263W, strain SAP30, hits give low values 1.01 | S. cerevisiae deletion strains, locus YMR307W, strain GAS1, hits give low values 0.992 | S. cerevisiae deletion strains, locus YNL067W, strain RPL9B, hits give low values 1.01 | S. cerevisiae deletion strains, locus YNL071W, strain lat1, hits give low values 1 | S. cerevisiae deletion strains, locus YNL128W, strain TEP1, hits give low values 1 | S. cerevisiae deletion strains, locus YNL153C, strain GIM3, hits give low values 0.999 | S. cerevisiae deletion strains, locus YNL183C, strain NPR1, hits give low values 0.923 | S. cerevisiae deletion strains, locus YNL209W, strain ssb2, hits give low values 0.982 | S. cerevisiae deletion strains, locus YNL233W, strain BNI4, hits give low values 0.999 | S. cerevisiae deletion strains, locus YNL248C, strain rpa49, hits give low values 0.988 | S. cerevisiae deletion strains, locus YNL322C, strain KRE1 (second series), hits give low values 0.979 | S. cerevisiae deletion strains, locus YNL322C, strain KRE1, hits give low values 1.01 | S. cerevisiae deletion strains, locus YNR049C, strain mso1, hits give low values 0.992 | S. cerevisiae deletion strains, locus YNR052C, strain pop2, hits give low values 1.01 | S. cerevisiae deletion strains, locus YOL006C, strain TOP1, hits give low values 1.03 | S. cerevisiae deletion strains, locus YOL012C, strain htz1 0.212 | S. cerevisiae deletion strains, locus YOR001W, strain rrp6, hits give low values 0.98 | S. cerevisiae deletion strains, locus YOR061W, strain CKA2, hits give low values 1.01 | S. cerevisiae deletion strains, locus YOR069W, strain VPS5, hits give low values 1.01 | S. cerevisiae deletion strains, locus YOR070C, strain gyp1, hits give low values 1 | S. cerevisiae deletion strains, locus YOR080W, strain dia2, hits give low values 0.989 | S. cerevisiae deletion strains, locus YOR083W, strain WHI5, hits give low values 0.988 | S. cerevisiae deletion strains, locus YOR106W, strain vam3, hits give low values 0.979 | S. cerevisiae deletion strains, locus YOR144C, strain elg1, hits give low values 1 | S. cerevisiae deletion strains, locus YOR231W, strain MKK1, hits give low values 0.994 | S. cerevisiae deletion strains, locus YOR265W, strain rbl2, hits give low values 0.986 | S. cerevisiae deletion strains, locus YOR270C, strain vph1, hits give low values 0.969 | S. cerevisiae deletion strains, locus YOR290C, strain snf2, hits give low values 0.997 | S. cerevisiae deletion strains, locus YPL051W, strain arl3, hits give low values 1 | S. cerevisiae deletion strains, locus YPL055C, strain LGE1, hits give low values 1.01 | S. cerevisiae deletion strains, locus YPL078C, strain atp4, hits give low values 0.981 | S. cerevisiae deletion strains, locus YPL106C, strain sse1, hits give low values 0.977 | S. cerevisiae deletion strains, locus YPL240C, strain hsp82, hits give low values 0.991 | S. cerevisiae deletion strains, locus YPL241C, strain CIN2, hits give low values 1.02 | S. cerevisiae deletion strains, locus YPL256C, strain CLN2, hits give low values 0.977 | S. cerevisiae deletion strains, locus YPR141C, strain kar3, hits give low values 0.983 | S. cerevisiae strains, strain wild type, hits give low values 1.01
